# Results: the supplement of paper PMC3334620
# In all, about 33,000 sequences were measured (“E-score (-0.5 to 0.5)”: median about -0.016, highest 2% from about 0.32 on). The sample holds the highest values, similar sequences and a random draw of the others, so the mix is not that of the screen.
# Biological target: T1, Stp1 (UniProt B3LFK1)
# T1 sequence: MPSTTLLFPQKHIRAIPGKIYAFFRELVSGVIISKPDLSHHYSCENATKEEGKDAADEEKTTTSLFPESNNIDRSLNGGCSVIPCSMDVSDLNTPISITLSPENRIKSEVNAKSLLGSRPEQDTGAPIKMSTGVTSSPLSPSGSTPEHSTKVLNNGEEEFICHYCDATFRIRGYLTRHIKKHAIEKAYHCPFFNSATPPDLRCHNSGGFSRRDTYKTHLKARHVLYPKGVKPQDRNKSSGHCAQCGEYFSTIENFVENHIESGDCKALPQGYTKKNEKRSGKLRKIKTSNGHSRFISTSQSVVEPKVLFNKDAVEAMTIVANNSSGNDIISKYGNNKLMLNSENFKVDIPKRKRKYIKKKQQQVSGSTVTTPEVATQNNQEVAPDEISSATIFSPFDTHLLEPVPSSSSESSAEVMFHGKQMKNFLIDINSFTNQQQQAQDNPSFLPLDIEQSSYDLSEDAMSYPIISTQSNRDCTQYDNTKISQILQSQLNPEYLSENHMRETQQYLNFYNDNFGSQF
# Test: PBM E-score (8-mer binding enrichment) (E-score (-0.5 to 0.5)); higher = stronger / more preferred TF binding
# Conditions: protein concentration: 200 nM; construct: GST-full length
# Description: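 Universal 'all 10-mer' protein binding microarrays (Agilent AMADID 015681) probed with GST-tagged S. cerevisiae TFs (full-length or DBD) made by in vitro transcription/translation (PURExpress), about 100-200 nM. Bound TF was detected with fluorescent anti-GST. Each ungapped 8-mer (which stands for itself and its reverse complement) is scored by the PBM enrichment score (E-score), a modified Wilcoxon-Mann-Whitney statistic from -0.5 to +0.5, computed with the Universal PBM Analysis Suite. Scale: above 0.35 generally sequence-specific binding.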
row,Sequence,PBM E-score
1,GACGCCGA,0.304
2,ACAATCAT,-0.00872
3,AGACGGCC,0.121
4,ATGCCATA,0.117
5,AATGCACC,-0.0414
6,AAACCGGG,-0.195
7,GCGGCGAA,0.427
8,ATTGCCGC,0.418
9,ATATGCCC,-0.155
10,AGCCGCAC,0.42
11,AATATACG,0.017
12,ACGGGGGC,-0.325
13,CTCGGGGC,-0.163
14,GCCCCTAA,-0.229
15,CAGCCGCG,0.259
16,CAGCACTA,-0.0254
17,ACCGAGGC,-0.121
18,CGGCACCA,0.462
19,AGACGGCA,0.449
20,ACCTAGCC,-0.186
21,GGCAAGAA,0.22
22,GAGCCGCC,0.319
23,ATGCGGCC,0.331
24,AAACGGTT,-0.155
25,AGGTGGCG,-0.0008
26,AAGGCGAC,0.224

row,Sequence,PBM E-score
1,ACGCGGCT,0.446
2,ACGGCGAC,0.467
3,CGACGGAG,-0.147
4,ATTCGCCG,0.328
5,CAGATTTA,0.198
6,GACAATGA,-0.247
7,TCTCCGCA,-0.0488
8,CCCCGCCG,0.0774
9,CAGACGGA,0.0941
10,GCATTTCC,0.146
11,ATGCCTCA,0.279
12,ACCTATCG,0.0549
13,GGGGCGCA,0.126
14,ACGGCCGA,0.191
15,CGCGGAAC,0.383
16,AAAAGGCA,0.359
17,TCCGCAGA,-0.0849
18,ACTGTGAA,0.0195
19,TCGGCCCA,-0.116
20,TCCCAGGA,-0.255
21,TGGTGAAA,0.0915
22,AGCCGTGA,0.343
23,CCACACGA,-0.105
24,ATATTAGG,0.0795
25,GGGCACTA,0.23
26,ACCAGGGT,-0.398

row,Sequence,PBM E-score
1,GCCTCACA,0.263
2,AAGCCGAA,0.116
3,ATAGGCGA,-0.0945
4,ACGTGCCA,0.148
5,ACGCGGAC,0.0606
6,AAGTTAGG,0.0337
7,AATGGCAT,0.356
8,GCTGCCCC,-0.0352
9,AGGCGAAC,0.145
10,GGGGCGTA,-0.174
11,AAAGTGCC,0.201
12,AAGCCTCA,-0.0215
13,GGGGGCAC,-0.266
14,GGCTGAAA,0.103
15,ACGGCCGG,0.0865
16,ACGCGTCT,-0.112
17,GGGGCAGA,-0.0961
18,GACGCTCA,-0.136
19,AATCCGCG,0.111
20,GTGTAGCA,-0.202
21,AATGCGGC,0.435
22,ACGACGCA,0.0151
23,GGAGTACA,-0.00077
24,CCGTACGC,0.327
25,AACGCCGG,0.0903
26,GATTTAAC,0.148

row,Sequence,PBM E-score
1,AGTAGTGA,-0.0104
2,GGGCTCTA,-0.0132
3,CCGTTAGC,0.0331
4,AGCCTTGG,-0.138
5,AGCTACCG,-0.16
6,ACGGCACC,0.484
7,GCCGCGAC,0.282
8,AAACTGGT,-0.0925
9,CACGGCCC,0.337
10,CATTGGAC,-0.155
11,AGGCTTCA,-0.0829
12,AGAGCGGC,0.307
13,ATCCGTGC,0.41
14,AGTTCTAA,-0.0232
15,ATAAGGCA,0.299
16,CGCCACAC,0.324
17,CGGCACCG,0.437
18,ATGGCGGC,0.158
19,GACGCGCA,-0.105
20,TGGCGAAA,0.088
21,GAGGCAGA,-0.118
22,CGGCGACA,0.369
23,GTCACAAA,-0.0375
24,AACCGTGC,0.26
25,AAGCCGCT,0.265
26,GGGCACCA,0.056

row,Sequence,PBM E-score
1,AGTATATC,0.0639
2,CGCCTTGA,0.0844
3,TAACGGCA,0.31
4,AGCATTAA,-0.0764
5,CAAACGGA,0.236
6,CGCGCTGA,-0.0138
7,CCCCCTAG,-0.354
8,CCCAACCC,-0.174
9,TGGCAACA,0.195
10,TCCGGCGA,0.1
11,AATCGCTC,-0.292
12,ACGGCGTA,0.448
13,ATAAAGGA,-0.201
14,CCGCACCA,0.237
15,GAGGCGAC,0.155
16,CGTGCCTA,0.184
17,AGCTTCAC,-0.221
18,GAAACGGA,0.132
19,CAAGCGCC,0.219
20,ACAGCCGC,0.25
21,GACGGCCC,0.069
22,ACGGTGCC,0.396
23,TAACCCCA,-0.336
24,AGGCGCGG,0.355
25,AATGTGGC,0.158
26,GCCTCGTA,0.346

row,Sequence,PBM E-score
1,CCAACATC,-0.127
2,GGAGCCAC,-0.246
3,AAGCGGCC,0.282
4,GCGTGCCC,0.0203
5,AAGCCGCC,0.177
6,ATACGCCG,0.381
7,GCCGCACC,0.449
8,CACTGGGG,-0.231
9,AACCAAAG,0.0816
10,CATATTCC,-0.14
11,AACTGCCC,-0.192
12,GTCCTGTA,-0.121
13,GGCCTCAC,-0.00507
14,AAAAGAAT,0.322
15,ACCGGCAC,0.301
16,TCCCCAAA,-0.0405
17,AAGGCAAA,0.247
18,CGGCAACG,0.368
19,AAGGCATT,0.322
20,AATAAGCC,0.0484
21,CAAACGGC,0.459
22,CGAGGCGC,0.456
23,GCTACTGA,-0.0112
24,ACGCCGAC,0.204
25,ACGCCTAC,-0.0656
26,CACAATGC,0.00061

row,Sequence,PBM E-score
1,CAGCTCTC,-0.325
2,ACAGGTAG,-0.126
3,AGAGCTAT,-0.179
4,CTAGCCGC,0.395
5,AATCTTCG,0.196
6,AGCGCCTG,-0.0292
7,CGCGCGGC,0.483
8,ATCAGGTC,-0.114
9,GAAGCGCA,-0.0259
10,CGGCGCTC,0.427
11,CGTGCGGC,0.476
12,ATGGTGCC,0.372
13,AATACGGT,0.0778
14,ACACACGT,0.0897
15,GTGCCTAA,0.184
16,CCGTATCC,0.316
17,ACGTATGC,0.00677
18,AGGCTCAG,-0.0826
19,GAGACGAC,-0.104
20,CCGCGGCG,0.435
